Reference: PubChem BioAssay (NCATS)
Results filed as inconclusive are left out. Activity calls are given as the source filed them. Calls come from the whole dose curve; as a rule, active = well fitted curve in the direction sought with a large enough effect; inconclusive = small, poorly fitted or top-dose-only effect, or another doubt; inactive = no such curve, though single readings can be large; an effect the other way counts as inactive or inconclusive.

Assays:
[1] = biological target: Nuclear receptor subfamily 1 group I member 3 (Homo sapiens) (UniProt Q14994); assay: Primary qHTS for agonist of constitutive androstane receptor (CAR) against the NCATS DSHEA and TCM libraries (AID 1794839); conditions: CAR agonist reporter cells, qHTS luminescence; Potency: CAR antagonist co-added at 0.75 µM unless noted; series mostly up to 40 µM;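 note: HepG2 cells expressing human CAR with a CYP2B6 reporter plus PK11195 antagonist; 0% is about no effect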
Chain of Nuclear receptor subfamily 1 group I member 3 (Homo sapiens) (Q14994 whole entry, looked up): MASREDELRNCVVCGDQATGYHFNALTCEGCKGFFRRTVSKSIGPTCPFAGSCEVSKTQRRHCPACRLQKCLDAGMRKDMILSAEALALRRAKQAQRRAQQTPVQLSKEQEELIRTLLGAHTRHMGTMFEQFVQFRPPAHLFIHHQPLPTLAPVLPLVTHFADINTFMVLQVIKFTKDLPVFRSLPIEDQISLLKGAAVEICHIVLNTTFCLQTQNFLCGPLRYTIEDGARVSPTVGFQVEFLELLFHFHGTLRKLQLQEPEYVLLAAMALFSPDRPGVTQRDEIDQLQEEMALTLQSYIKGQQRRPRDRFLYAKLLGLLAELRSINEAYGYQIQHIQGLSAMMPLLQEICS
Procedure, shortened: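 HepG2-CYP2B6-hCAR cells (2,500/well) were attached for 5 h, then treated for 24 h at 37 °C with compounds plus 0.75 µM PK11195. Luciferase luminescence (ONE-Glo) was read, with CellTiter-Fluor viability (Ex/Em 405/540 nm).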

[2] = HepG2 viability counterscreen (readout 2: ATP content) against the NCATS DSHEA and TCM libraries (AID 1794840); conditions: ATP content luminescence; series mostly up to 27.3 µM;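 note: HepG2 cells exposed to substances for about 24 h; 0% is about no effect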
Procedure, shortened: (§1)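 HepG2 cells (1,000 cells/well) attached ~4 h, then treated ~24 h at 37C with substances. Protease activity read by GF-AFC (25 uM final, 30 min, Ex/Em 380/510 nm); ATP content then by CellTiter-Glo luminescence.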

[3] = HepG2 viability counterscreen (readout 1: protease activity) against the NCATS DSHEA and TCM libraries (AID 1794841); conditions: qHTS concentration series; series mostly up to 27.3 µM;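 note: cells exposed to compounds for about 24 h before the protease read; 0% is about no effect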
Procedure, shortened: as §1

[4] = biological target: Cytochrome P450 2C19 (Homo sapiens) (UniProt P33261); assay: qHTS for inhibitors of CYP2C19 against the NCATS DSHEA and TCM libraries (AID 1919974); conditions: CYP2C19 enzyme inhibition, luminescence qHTS; series mostly up to 34.1 µM;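 note: luminescence from luciferin released by CYP2C19 oxidation of a pro-luciferin substrate; % is set by controls: 0 for no effect and ±100 for the full control effect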
Chain of Cytochrome P450 2C19 (Homo sapiens) (P33261 whole entry, looked up, canonical isoform): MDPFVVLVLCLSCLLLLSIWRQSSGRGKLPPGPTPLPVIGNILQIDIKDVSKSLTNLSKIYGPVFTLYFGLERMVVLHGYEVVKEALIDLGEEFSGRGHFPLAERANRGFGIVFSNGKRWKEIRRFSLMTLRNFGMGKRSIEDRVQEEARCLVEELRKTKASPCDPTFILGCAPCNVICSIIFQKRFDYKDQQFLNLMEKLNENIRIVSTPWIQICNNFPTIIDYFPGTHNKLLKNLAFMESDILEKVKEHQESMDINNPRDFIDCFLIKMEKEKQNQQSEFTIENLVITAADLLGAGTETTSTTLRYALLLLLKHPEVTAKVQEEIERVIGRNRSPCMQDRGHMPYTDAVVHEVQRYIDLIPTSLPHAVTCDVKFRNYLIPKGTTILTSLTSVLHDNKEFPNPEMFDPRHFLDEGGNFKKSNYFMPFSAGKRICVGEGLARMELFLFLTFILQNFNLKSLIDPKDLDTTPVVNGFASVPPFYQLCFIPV
Procedure, shortened: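 Isoform-specific enzyme and substrate levels; enzyme-free wells as background. Reaction: 1x NADPH regenerating system, 30-45 min, room temperature, shielded from light; luminescent detection reagent added, 30 min.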

[5] = KB-3-1 P-gp reporter qHTS against the NCATS DSHEA and TCM libraries (AID 1919975); conditions: KB-3-1 parental cells, CellTiter-Glo luminescence viability, 72 h; series mostly up to 26.1 µM; note: 0% is about no effect
Procedure, shortened: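 Parental KB-3-1 human cervical adenocarcinoma cells (500 cells/well, DMEM + 10% FBS) were treated with substances for ~72 h at 37C; viability was read by CellTiter-Glo luminescence.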

[6] = biological target: Cytochrome P450 1A2 (Homo sapiens) (UniProt P05177); assay: qHTS for inhibitors of CYPIA2 against the NCATS DSHEA and TCM libraries (AID 1919976); conditions: recombinant CYP1A2 enzyme activity, luminescence; series mostly up to 37 µM;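 note: light from luciferin formed by CYP1A2 from a pro-luciferin substrate; % is set by controls: 0 for no effect and ±100 for the full control effect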
Chain of Cytochrome P450 1A2 (Homo sapiens) (P05177 whole entry, looked up): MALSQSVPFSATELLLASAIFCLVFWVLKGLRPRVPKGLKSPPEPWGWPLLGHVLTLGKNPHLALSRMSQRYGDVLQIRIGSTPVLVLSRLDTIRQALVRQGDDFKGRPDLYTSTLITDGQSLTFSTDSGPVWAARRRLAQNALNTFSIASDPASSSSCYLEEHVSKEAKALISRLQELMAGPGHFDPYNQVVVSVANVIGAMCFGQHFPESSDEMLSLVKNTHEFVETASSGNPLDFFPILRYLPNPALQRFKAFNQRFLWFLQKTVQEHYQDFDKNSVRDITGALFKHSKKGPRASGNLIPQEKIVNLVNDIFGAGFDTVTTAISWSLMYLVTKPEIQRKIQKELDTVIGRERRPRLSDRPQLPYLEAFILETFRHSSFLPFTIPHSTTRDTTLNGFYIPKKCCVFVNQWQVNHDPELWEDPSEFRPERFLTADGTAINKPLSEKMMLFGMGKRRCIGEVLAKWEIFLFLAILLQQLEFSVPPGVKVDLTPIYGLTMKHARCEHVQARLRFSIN
Procedure, shortened: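 Furafylline served as the plate control. Compounds met CYP1A2 and pro-luciferin substrate 15 min before NADPH regeneration solution (1x) was added; after 30-45 min at RT, P450-Glo reagent was added for 30 min and luminescence was measured.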

[7] = qHTS Counterscreen for compound interference against the NCATS DSHEA and TCM libraries (AID 1919978); conditions: firefly luciferase detection reagent interference, luminescence; note: % of control where 0% means no effect
Procedure, shortened: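 D-luciferin (1 uM final) or 100 mM potassium phosphate buffer alone was preincubated 15 min at RT with compounds (19.5 nM to 39.8 uM final). Luciferin detection reagent was then added and luminescence read after 30 min at RT.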

[8] = Dual reporter qHTS for agonist of Pregnane X Receptor (hPXR) against the NCATS DSHEA and TCM libraries: Fluorescence readout (AID 1920058); conditions: PXR dual reporter cells; series mostly up to 40 µM; note: 0% is about no effect
Procedure, shortened: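 In this qHTS counter-read, reporter-bearing HepG2 cells in charcoal-stripped serum received substances for approximately 24 h before viability was assessed fluorometrically with CellTiter-Fluor.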

[9] = biological target: Nuclear receptor subfamily 1 group I member 2 (Homo sapiens) (UniProt O75469); assay: Dual reporter qHTS for antagonist of Pregnane X Receptor (hPXR) against the NCATS DSHEA and TCM libraries: Luminescence Readout (AID 1920060); conditions: hPXR dual reporter cells, luciferase luminescence, antagonist mode; series mostly up to 40 µM;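 note: HepG2 cells carrying hPXR luciferase reporter stimulated with rifampicin at 2 µM; 0% is about no effect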
Chain of Nuclear receptor subfamily 1 group I member 2 (Homo sapiens) (O75469 whole entry, looked up): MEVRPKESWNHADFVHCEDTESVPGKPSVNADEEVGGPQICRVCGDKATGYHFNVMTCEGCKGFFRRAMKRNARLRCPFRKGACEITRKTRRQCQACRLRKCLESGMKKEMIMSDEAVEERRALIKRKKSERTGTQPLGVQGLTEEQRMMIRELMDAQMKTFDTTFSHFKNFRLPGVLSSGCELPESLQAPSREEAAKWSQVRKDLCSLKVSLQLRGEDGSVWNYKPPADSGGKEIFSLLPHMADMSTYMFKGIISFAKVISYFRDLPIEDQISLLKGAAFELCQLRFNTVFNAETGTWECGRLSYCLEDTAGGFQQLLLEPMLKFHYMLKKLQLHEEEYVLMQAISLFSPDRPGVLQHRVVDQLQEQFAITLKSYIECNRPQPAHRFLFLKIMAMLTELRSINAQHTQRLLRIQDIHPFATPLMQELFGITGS
Procedure, shortened: (§2)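 hPXR-Luc HepG2 cells exposed 24 h at 37 C to compounds with 2 uM rifampicin in antagonist mode; luciferase luminescence measured by ONE-Glo, with CellTiter-Fluor viability read beforehand.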

[10] = Dual reporter qHTS for antagonist of Pregnane X Receptor (hPXR) against the NCATS DSHEA and TCM libraries: Fluorescence Readout (AID 1920061); conditions: PXR dual reporter cells, antagonist mode; series mostly up to 40 µM; note: 0% is about no effect
Procedure, shortened: as §2

AS120 = assay: qHTS profiling for inhibitors of Plasmodium falciparum proliferation (AID 504749);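 note: 0% = DMSO vehicle and full inhibition = artemisinin control; nearly all actives have a fitted effect of over 60% in size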; conditions: P. falciparum in erythrocytes, SYBR Green DNA, 72 h; series mostly up to 28.7 µM
Procedure, shortened: (§3)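 Fluorescence of SYBR Green-bound parasite DNA, read at 485/535 nm, served as the growth measure. Infected erythrocytes were cultured with compound 72 h; artemisinin (0.29 uM) and DMSO wells defined the normalization range.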

CP194 = assay: as above; conditions: P. falciparum in erythrocytes, SYBR Green DNA, 72 h; series mostly up to 28.7 µM
Procedure, shortened: as §3

CP203 = assay: as above; conditions: P. falciparum in erythrocytes, SYBR Green DNA, 72 h; series mostly up to 28.7 µM
Procedure, shortened: as §3

CP265 = assay: as above; conditions: P. falciparum in erythrocytes, SYBR Green DNA, 72 h; series mostly up to 12.8 µM
Procedure, shortened: as §3

CP268 = assay: as above; conditions: P. falciparum in erythrocytes, SYBR Green DNA, 72 h; series mostly up to 28.7 µM
Procedure, shortened: as §3

CP269 = assay: as above; conditions: P. falciparum in erythrocytes, SYBR Green DNA, 72 h; series mostly up to 28.7 µM
Procedure, shortened: as §3

CP305 = assay: as above; conditions: P. falciparum in erythrocytes, SYBR Green DNA, 72 h; series mostly up to 28.7 µM
Procedure, shortened: as §3

DIV30 = assay: as above; conditions: P. falciparum in erythrocytes, SYBR Green DNA, 72 h; series mostly up to 28.7 µM
Procedure, shortened: as §3

PAD = assay: as above; conditions: P. falciparum in erythrocytes, SYBR Green DNA, 72 h; series mostly up to 28.7 µM
Procedure, shortened: as §3

PC26 = assay: as above; conditions: P. falciparum in erythrocytes, SYBR Green DNA, 72 h; series mostly up to 28.7 µM
Procedure, shortened: as §3

COC1=C[C@@]23CCN(C)[C@H](Cc4ccc(OC)c(O)c42)C3=CC1=O
inactive: Potency [1] | outcome [2] | outcome [3] | Potency [4] | outcome [5] | Potency [6] | max response [7] -3.14% | outcome [8] | outcome [9] | outcome [10]

C[C@]12CC[C@H]3[C@@H](CCC4=CC(=O)CC[C@@]43C)[C@@H]1CC[C@@H]2O
inactive: Potency (AS120) | Potency (CP194) | Potency (CP203) | Potency (CP265) | Potency (CP268) | Potency (CP269) | Potency (CP305) | Potency (DIV30) | Potency (PAD) | Potency (PC26)
